The supplement of paper PMC10849652
About 7,900 targets were measured; listed, in parts, are those with a hit and a random draw of the rest. About 0.6% of all pairs of compound and target were hits.

Each target was assayed with CNC(=O)c1ccc(Nc2ncc(C(F)(F)F)c(NCc3nccnc3N(C)S(C)(=O)=O)n2)cc1 [defactinib] (assay: log2 fold change, soluble protein after heating vs DMSO (PISA); higher = thermal stabilisation; K562 cells, 10 uM, 30 min; active = over 0.2 and 3.5 SD of the protein, either way, in both replicates (recomputed)).
How it was run: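 K562 cells at 2×10^6 cells/mL were exposed to 10 μM compound for 30 min, then aliquots were heated for 3 min across 48°C-58°C, pooled, and extracted in PBS containing 0.5% NP-40 at 4°C. The supernatant after 21,000xg for 90 min was taken as soluble protein and measured by TMTpro 16plex LC-MS/MS with channel sums equalised. Thermal stability is reported relative to control samples, with values from duplicates. Fold changes are given on a log2 scale.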

Chain of UniProt Q969S0 (Q969S0 whole entry, looked up): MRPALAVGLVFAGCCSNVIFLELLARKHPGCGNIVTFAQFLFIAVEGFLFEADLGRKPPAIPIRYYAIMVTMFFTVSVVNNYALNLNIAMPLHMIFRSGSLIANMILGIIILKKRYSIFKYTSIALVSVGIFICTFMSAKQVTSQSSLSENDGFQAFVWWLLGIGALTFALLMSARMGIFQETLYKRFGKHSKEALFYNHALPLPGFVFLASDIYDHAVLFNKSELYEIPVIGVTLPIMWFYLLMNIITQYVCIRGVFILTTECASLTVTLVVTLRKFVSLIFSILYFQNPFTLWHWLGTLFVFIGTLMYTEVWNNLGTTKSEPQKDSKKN
Chain of UniProt Q13242 (Q13242 whole entry, looked up): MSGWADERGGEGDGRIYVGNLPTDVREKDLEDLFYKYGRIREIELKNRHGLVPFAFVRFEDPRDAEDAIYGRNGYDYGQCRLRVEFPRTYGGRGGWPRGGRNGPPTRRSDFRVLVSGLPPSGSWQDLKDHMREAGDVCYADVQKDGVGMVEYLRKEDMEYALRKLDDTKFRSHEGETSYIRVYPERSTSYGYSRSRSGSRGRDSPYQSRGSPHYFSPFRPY
Chain of UniProt Q9BYN0 (Q9BYN0 whole entry, looked up): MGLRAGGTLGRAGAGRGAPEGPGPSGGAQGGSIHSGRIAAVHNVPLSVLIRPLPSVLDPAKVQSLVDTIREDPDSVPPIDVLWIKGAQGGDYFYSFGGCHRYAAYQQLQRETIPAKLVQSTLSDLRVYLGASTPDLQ
Chain of UniProt Q9NXE4 (Q9NXE4 whole entry, looked up): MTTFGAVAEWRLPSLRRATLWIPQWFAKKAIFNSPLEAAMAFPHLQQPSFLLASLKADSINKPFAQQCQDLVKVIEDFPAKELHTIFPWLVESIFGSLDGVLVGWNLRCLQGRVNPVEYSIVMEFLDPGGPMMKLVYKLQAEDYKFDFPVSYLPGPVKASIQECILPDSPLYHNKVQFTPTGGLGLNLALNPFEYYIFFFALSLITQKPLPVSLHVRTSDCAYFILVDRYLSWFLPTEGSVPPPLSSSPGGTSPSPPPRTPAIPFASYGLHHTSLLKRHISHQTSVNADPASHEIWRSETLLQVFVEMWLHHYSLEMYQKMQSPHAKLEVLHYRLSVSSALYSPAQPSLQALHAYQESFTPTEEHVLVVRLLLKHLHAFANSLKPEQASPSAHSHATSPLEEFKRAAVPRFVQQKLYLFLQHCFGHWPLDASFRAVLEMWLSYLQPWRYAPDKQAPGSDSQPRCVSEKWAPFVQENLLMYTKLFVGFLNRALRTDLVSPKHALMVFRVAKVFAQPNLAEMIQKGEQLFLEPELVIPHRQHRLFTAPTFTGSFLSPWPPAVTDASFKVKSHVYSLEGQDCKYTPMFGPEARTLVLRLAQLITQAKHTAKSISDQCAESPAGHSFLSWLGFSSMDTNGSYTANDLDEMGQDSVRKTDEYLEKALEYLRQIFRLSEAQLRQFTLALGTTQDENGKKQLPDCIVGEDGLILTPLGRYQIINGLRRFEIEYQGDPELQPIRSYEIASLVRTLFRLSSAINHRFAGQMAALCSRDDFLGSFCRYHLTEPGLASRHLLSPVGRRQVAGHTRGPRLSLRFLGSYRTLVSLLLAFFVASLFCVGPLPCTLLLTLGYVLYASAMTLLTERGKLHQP
Chain of UniProt Q6J4K2 (Q6J4K2 whole entry, looked up): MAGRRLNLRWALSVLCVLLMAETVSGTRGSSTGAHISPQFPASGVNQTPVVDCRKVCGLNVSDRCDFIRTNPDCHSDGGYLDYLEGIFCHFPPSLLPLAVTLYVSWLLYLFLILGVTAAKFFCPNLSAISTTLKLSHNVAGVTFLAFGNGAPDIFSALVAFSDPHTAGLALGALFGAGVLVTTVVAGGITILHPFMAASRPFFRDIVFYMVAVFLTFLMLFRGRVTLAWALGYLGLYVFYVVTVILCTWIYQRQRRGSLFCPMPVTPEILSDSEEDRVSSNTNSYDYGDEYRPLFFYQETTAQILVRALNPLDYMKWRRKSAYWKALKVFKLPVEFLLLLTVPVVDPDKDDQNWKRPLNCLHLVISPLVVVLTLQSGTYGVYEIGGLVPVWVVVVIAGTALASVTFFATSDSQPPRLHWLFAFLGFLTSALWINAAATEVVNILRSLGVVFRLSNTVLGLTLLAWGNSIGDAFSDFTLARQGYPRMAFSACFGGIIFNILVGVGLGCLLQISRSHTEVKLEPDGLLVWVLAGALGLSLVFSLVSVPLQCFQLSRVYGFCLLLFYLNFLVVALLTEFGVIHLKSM
Chain of UniProt O60271 (O60271 whole entry, looked up): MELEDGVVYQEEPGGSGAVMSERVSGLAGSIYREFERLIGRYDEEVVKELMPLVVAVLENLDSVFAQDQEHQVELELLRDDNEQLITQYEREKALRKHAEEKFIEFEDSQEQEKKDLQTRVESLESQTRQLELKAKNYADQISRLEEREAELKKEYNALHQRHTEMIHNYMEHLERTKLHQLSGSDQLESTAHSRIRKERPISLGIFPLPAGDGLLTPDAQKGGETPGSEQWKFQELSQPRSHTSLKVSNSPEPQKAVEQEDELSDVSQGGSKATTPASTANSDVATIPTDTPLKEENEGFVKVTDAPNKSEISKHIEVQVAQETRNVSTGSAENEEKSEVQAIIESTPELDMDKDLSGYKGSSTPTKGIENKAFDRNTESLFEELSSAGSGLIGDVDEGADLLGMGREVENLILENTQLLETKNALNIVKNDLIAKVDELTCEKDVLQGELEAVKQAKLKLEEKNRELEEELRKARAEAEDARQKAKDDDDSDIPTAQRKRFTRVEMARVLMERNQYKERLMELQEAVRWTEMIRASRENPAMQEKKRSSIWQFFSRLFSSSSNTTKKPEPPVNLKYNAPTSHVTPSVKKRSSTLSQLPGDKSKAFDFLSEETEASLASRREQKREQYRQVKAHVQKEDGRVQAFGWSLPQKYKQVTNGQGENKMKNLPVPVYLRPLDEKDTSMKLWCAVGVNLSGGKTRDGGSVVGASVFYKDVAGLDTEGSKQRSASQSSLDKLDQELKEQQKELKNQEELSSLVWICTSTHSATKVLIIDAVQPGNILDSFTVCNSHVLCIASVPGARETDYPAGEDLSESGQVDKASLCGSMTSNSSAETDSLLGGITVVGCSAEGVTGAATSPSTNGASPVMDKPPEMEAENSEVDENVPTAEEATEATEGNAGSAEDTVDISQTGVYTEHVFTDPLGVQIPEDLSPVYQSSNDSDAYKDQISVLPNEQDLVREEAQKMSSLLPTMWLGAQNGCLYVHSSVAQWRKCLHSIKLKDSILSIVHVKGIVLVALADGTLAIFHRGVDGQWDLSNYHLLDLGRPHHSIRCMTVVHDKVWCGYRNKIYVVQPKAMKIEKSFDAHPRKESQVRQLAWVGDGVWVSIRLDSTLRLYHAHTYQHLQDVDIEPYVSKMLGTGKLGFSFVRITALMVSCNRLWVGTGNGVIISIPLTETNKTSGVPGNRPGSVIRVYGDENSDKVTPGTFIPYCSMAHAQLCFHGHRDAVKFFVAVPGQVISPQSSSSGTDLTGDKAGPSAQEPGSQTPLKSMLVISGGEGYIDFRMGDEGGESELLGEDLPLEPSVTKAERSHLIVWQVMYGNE
Chain of UniProt Q08AE8 (Q08AE8 whole entry, looked up): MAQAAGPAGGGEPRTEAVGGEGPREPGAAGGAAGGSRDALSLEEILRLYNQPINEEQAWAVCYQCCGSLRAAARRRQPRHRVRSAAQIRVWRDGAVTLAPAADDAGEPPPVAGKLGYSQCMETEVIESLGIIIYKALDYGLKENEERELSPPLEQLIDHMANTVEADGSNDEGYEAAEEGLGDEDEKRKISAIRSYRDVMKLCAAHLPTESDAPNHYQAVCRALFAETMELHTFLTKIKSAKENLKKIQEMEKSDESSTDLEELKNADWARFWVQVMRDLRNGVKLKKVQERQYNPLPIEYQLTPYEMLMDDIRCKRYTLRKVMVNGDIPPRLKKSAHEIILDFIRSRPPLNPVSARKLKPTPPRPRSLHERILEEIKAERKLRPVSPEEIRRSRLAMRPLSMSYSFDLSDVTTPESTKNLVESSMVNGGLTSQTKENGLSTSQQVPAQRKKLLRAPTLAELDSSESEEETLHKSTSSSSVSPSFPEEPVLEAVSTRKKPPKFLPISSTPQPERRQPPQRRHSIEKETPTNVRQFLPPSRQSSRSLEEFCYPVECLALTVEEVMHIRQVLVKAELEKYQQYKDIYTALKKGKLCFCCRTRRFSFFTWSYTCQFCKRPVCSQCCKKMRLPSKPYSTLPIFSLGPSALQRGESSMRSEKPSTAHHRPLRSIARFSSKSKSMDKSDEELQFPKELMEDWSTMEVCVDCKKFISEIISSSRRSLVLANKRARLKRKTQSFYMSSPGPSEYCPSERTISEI
Chain of UniProt O76062 (O76062 whole entry, looked up): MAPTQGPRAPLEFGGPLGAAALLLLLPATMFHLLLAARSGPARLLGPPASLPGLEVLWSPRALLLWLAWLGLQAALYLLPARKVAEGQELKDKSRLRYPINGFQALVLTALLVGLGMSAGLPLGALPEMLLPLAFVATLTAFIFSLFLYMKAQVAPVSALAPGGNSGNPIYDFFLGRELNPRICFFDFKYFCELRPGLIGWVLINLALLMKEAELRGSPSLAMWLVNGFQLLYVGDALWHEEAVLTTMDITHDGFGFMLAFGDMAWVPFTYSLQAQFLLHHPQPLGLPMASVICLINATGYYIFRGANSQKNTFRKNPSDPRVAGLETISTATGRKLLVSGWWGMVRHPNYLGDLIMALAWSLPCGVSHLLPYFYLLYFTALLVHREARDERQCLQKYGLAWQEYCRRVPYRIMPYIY
Chain of UniProt P20226 (P20226 whole entry, looked up): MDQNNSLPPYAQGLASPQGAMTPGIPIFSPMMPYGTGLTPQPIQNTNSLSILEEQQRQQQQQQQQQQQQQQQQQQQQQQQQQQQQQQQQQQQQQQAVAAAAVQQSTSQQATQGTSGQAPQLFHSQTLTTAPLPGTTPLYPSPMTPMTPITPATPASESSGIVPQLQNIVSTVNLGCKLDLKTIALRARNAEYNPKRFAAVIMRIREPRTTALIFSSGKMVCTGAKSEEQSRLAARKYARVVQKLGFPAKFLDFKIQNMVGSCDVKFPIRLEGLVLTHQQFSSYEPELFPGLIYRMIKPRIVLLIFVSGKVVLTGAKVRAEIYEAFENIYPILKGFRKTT

With SSBP4 (UniProt U3KPY3) as the target, how does the log2 fold change read?
Its log2 fold change is -0.189 (inactive).

For SNX2 isoform 2 (UniProt O60749), which log2 fold change is on record?
Its log2 fold change is -0.155 (inactive).

For TK1 (UniProt K7ERV3), which log2 fold change is on record?
Its log2 fold change is 0 (inactive).

With TBK1 (UniProt Q9UHD2) as the target, how does the log2 fold change read?
Its log2 fold change is 0.079 (inactive).

How did the log2 fold change turn out when SLC8B1 (UniProt Q6J4K2) was run?
Its log2 fold change is 0.029 (inactive).

How did the log2 fold change turn out when TBP (UniProt P20226) was run?
Its log2 fold change is -0.003 (inactive).

With SLC46A1 (UniProt Q96NT5) as the target, how does the log2 fold change read?
The log2 fold change was 0.034 (inactive).

With TCOF1 isoform 6 (UniProt Q13428) as the target, how does the log2 fold change read?
Its log2 fold change is 0.027 (inactive).

Which log2 fold change does the source give for SPIRE1 (UniProt Q08AE8) here?
Its log2 fold change is 0.047 (inactive).

How did the log2 fold change turn out when SPAG9 isoform 4 (UniProt O60271) was run?
Its log2 fold change is 0.018 (inactive).

Which log2 fold change does the source give for TEX30 (UniProt Q5JUR7) here?
Its log2 fold change is -0.096 (inactive).

SOX5 (UniProt P35711) was tested. Which log2 fold change did it give?
Its log2 fold change is -0.224 (inactive).

For SMPD4 isoform 2 (UniProt Q9NXE4), which log2 fold change is on record?
Its log2 fold change is 0.094 (inactive).

SRC isoform 2 (UniProt P12931) was tested. Which log2 fold change did it give?
Its log2 fold change is -0.077 (inactive).

How did the log2 fold change turn out when SMARCA4 (UniProt P51532) was run?
The log2 fold change was 0.134 (inactive).

Which log2 fold change does the source give for TBC1D20 isoform 3 (UniProt Q96BZ9) here?
Its log2 fold change is -0.044 (inactive).

SLC35B4 (UniProt Q969S0) was tested. Which log2 fold change did it give?
The log2 fold change was 0.086 (inactive).

Which log2 fold change does the source give for TM7SF2 (UniProt O76062) here?
Its log2 fold change is -0.006 (inactive).

Which log2 fold change does the source give for SLC38A7 (UniProt Q9NVC3) here?
Its log2 fold change is -0.126 (inactive).

Which log2 fold change does the source give for SRXN1 (UniProt Q9BYN0) here?
Its log2 fold change is -0.283 (inactive).

For SRSF9 (UniProt Q13242), which log2 fold change is on record?
The log2 fold change was 0.276 (inactive).

For SSB (UniProt E7ERC4), which log2 fold change is on record?
Its log2 fold change is -0.205 (inactive).
